Laboratory results as given in PubChem BioAssay (NCI).
Compounds without any hit were thinned out: in the full panel of roughly 83,000, 20% have a hit.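 Cell lines were cultured in 96-well plates, exposed to a single compound concentration, and assessed for percent growth 48 hours later.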 A number with no mark means an inactive call. Activity calls are given as the source filed them. Rule for the calls: active = growth percent below 10; inactive = the rest.

Legend:
Assay in all cases: NCI-60 one-dose screen, 48 h (100 = growth as untreated, 0 = no growth, -100 = all killed)
Details in all cases: 10 µM unless noted
[1] = test system: RPMI-8226 leukemia
[2] = test system: OVCAR-8 ovarian
[3] = test system: OVCAR-5 ovarian
[4] = test system: OVCAR-4 ovarian
[5] = test system: SK-OV-3 ovarian
[6] = test system: IGROV1 ovarian
[7] = test system: OVCAR-3 ovarian
[8] = test system: HS 578T breast
[9] = test system: NCI/ADR-RES ovarian
[10] = test system: T-47D breast

Structure (SMILES) | growth [1] | growth [2] | growth [3] | growth [4] | growth [5] | growth [6] | growth [7] | growth [8] | growth [9] | growth [10]
COc1ccc(-c2cc(Cc3cccs3)c(=O)n(Cn3cncn3)n2)cc1 | 98.7% | 92.9% | 88% | 98.5% | 103% | 122% | 113% | 106% | 101% | 93.9%
COc1cc2c(C#N)n3c(c2cc1OC)C(=O)C(c1ccccc1)Oc1ccccc1-3 (stereo not given) | 28.7% | 18.1% | 69.2% | 16% | 97.6% | 58.3% | 53.2% | 73.5% | 21.5% | 17.1%
CCOc1cc(-c2ccc[nH]2)[nH]c1/C=C1\N=C(C)C(C(=O)OC)=C1C | -40.5% (active) | -45.8% (active) | -67.6% (active) | -38.6% (active) | -63.7% (active) | -45% (active) | -89.2% (active) | -23.3% (active) | -58.7% (active) | -63.8% (active)
O=C(O)c1ccc(NC(=O)c2cccc(Nc3ccnc(C(F)(F)F)c3)c2)cc1 | 98.3% | 98.9% | 103% | 98.1% | 105% | 106% | 104% | 98.3% | 107% | 94.3%
COC(=O)[C@]12CC[C@@H](C)[C@H](C)[C@@H]1C1=CC[C@@H]3[C@@]4(C)C[C@@H](OC(=O)c5ccco5)[C@H](O)[C@@](C)(CO)[C@@H]4[C@H](O)C[C@@]3(C)[C@]1(C)CC2 | -64.7% (active) | -76.1% (active) | -85.3% (active) | -67.9% (active) | -97.2% (active) | -65% (active) | -93.8% (active) | -39.9% (active) | -80.6% (active) | -68.3% (active)
Oc1[nH]c2ccc(Cl)cc2c1/C=c1/ccc2c(c1)N=C(c1ccc(C(F)(F)F)cc1)N=2 | 69% | 67.6% | 76.2% | 59.5% | 84.4% | 76.8% | 32.3% | 74% | 62.7% | 60.5%
Cc1nc(N)[nH]c(=O)c1C | 83.7% | 105% | 98.3% | 111% | 99.4% | 9.58% (active) | 121% | 183% | 91% | 83%
CC(=O)Oc1ccc(C2OC(c3ccc4ccccc4c3OC(C)=O)=NN2C(C)=O)c(OC(C)=O)c1 (stereo not given) | 21.2% | 8.13% (active) | 63.2% | 32.2% | 27.6% | 20.3% | 18.7% | 59.7% | 11.1% | 25%
Fc1ccc(-c2nnc(-c3c(-c4ccc(F)cc4)nc4ncccn34)o2)cc1 | 92.5% | 95.7% | 87.3% | 106% | 112% | 106% | 110% | 115% | 97.3% | 95.4%
O=C(Nc1ccncc1)C(=O)c1cn(S(=O)(=O)c2cccc(F)c2)c2ccccc12 | 30.1% | 45% | 73.9% | 67.2% | 93.8% | 40.6% | 23.5% | 55.8% | -11.2% (active) | 31.6%
COc1ccccc1[C@H]1c2[nH]c3ccccc3c2C[C@H]2C(=O)N(CCCCCCC(=O)NO)CC(=O)N12 | -1.71% (active) | 36.9% | 26.4% | 58.1% | 61.7% | 41.1% | 48.2% | 53.6% | 72.4% | 18.2%
CC(C)(C)c1ccc(S(=O)(=O)O)s1 | 95.9% | 108% | 96.3% | 96.6% | 101% | -12.6% (active) | 115% | 88.8% | 106% | 97.9%
COc1ccc(OC)c(NC(=O)c2cc3oc4ccccc4c3cc2O)c1 | 53.4% | 86.7% | 103% | 91.4% | 81.1% | 56.1% | 137% | 84.6% | 88.6% | 74.4%
C/C(=N\N1CC(=O)NC1=O)c1ccc([N+](=O)[O-])o1 | 71% | 98.2% | 111% | 105% | 109% | 99.6% | 102% | 108% | 93.7% | 102%
NC(=O)c1ccccc1NC(=O)c1ccccc1Cl | 85% | 99.4% | 108% | 98.3% | 107% | 96% | 109% | 108% | 115% | 96.4%
CC(=O)O[C@H]1C(=O)[C@@]2(C)C([C@H](OC(=O)c3ccccc3)[C@]3(O)C[C@H](OC(=O)[C@H](O)[C@@H](NC(=O)c4ccccc4)c4ccccc4)C(C)=C1C3(C)C)[C@]1(OC(C)=O)CO[C@@H]1C[C@@H]2O (stereo not given in full) | 3.77% (active) | 26.6% | 27.2% | 46.5% | 18.1% | 42% | -9.4% (active) | 14.9% | 43.9% | 47.3%
O=C1NCN(c2ccccc2)C12CCN(CCCC(c1ccc(F)cc1)c1ccc(F)cc1)CC2 | 102% | 66.1% | 83.2% | 48.5% | 73.4% | 47.7% | 66.8% | 69.3% | 69.9% | 94.2%
Cc1nn(-c2ccccc2)c2c1oc(=O)c1cc(Cl)ccc12 | 101% | 101% | 111% | 113% | 106% | 86.5% | 85.8% | 175% | 108% | 105%
CCOC(=O)/C(=C/c1ccccc1)C(=O)c1ccccc1 | 3.77% (active) | 65.3% | 97.3% | 81.8% | 92.6% | 65.8% | 63.5% | 88% | 65.3% | 73.6%
COc1ccc2c(c1)C(=O)c1c-2c(OCCN(C)C)nc2cc(OC)ccc12 | -25.4% (active) | 4.01% (active) | 44.9% | 4.71% (active) | 23.9% | 6.3% (active) | 32.5% | 35.6% | -11.3% (active) | 47.1%
CCN1C(=O)c2ccc3c4c(ccc(c24)C1=O)C(=O)N(CCCNCc1ccccc1OC)C3=O | -23% (active) | -22.9% (active) | -90.6% (active) | -60.3% (active) | 11.1% | -63% (active) | -20.1% (active) | -31.2% (active) | 4.44% (active) | -50.5% (active)
COc1ccc(-c2nn(-c3ccccc3)cc2/C=C2\SC(=S)N(CCc3ccc(O)cc3)C2=O)cc1 | 70.2% | 86.5% | 99.7% | 78.7% | 98.8% | 78.6% | 94% | 79.1% | 90.3% | 56.3%
COc1ccc(-c2noc(N)c2-c2cc(OC)c3c(c2)OCO3)cc1 | 7.65% (active) | 26.6% | 61.6% | 91.7% | 27.6% | 44.6% | -9.87% (active) | 21.4% | 9.7% (active) | 33.7%
O=c1cc(-c2cccnc2)oc2c1ccc1ccccc12 | 80.2% | 87% | 76.2% | 89.3% | 106% | 84.8% | 76.5% | 66.5% | 75.3% | 81.6%
COc1cc(C2NC(c3ccc(Cl)cc3)C(C)C(=NC(=O)c3cnccn3)C2C)cc(OC)c1OC (stereo not given) | 79.4% | 103% | 94.5% | 93% | 108% | 91.6% | 107% | 109% | 101% | 88%
CCc1[nH]nc(-c2ccc(OC)cc2)c1-c1ccccc1OCCN(CC)CC | 97.5% | 107% | 92.6% | 91.4% | 91.8% | 98.6% | 104% | 99.4% | 100% | 97.4%
C=C(C)[C@@H]1C/C=C(/C=O)CC[C@@H]2O[C@@]2(C)CC/C=C(\C)CC1 | -7.67% (active) | 105% | 97.2% | 122% | 106% | 986% | 110% | 126% | 115% | 101%
